Measurements taken from PubChem BioAssay (NCI).
Values joined by “and” are separate entries in the source; they are usually repeats but may differ in a detail not shown here. Equal values may be shown once. Compounds without any hit were thinned out: in the full panel of roughly 83,000, 20% have a hit.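 Growth was measured after 48 h exposure to one concentration of compound in 96-well plates. Values under 10 count as active.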 Unmarked numbers belong to inactive results. Active and inactive are the calls of the source.

What was measured:
Test in all cases: NCI-60 one-dose screen, 48 h (100 = growth as untreated, 0 = no growth, -100 = all killed)
Settings in all cases: 10 µM unless noted
NCI-H23 lung = tested on: NCI-H23 lung
NCI-H226 lung = tested on: NCI-H226 lung
NCI-H322M lung = tested on: NCI-H322M lung
HOP-62 NSCLC = tested on: HOP-62 NSCLC
NCI-H460 lung = tested on: NCI-H460 lung
HOP-92 NSCLC = tested on: HOP-92 NSCLC
NCI-H522 lung = tested on: NCI-H522 lung
A549/ATCC NSCLC = tested on: A549/ATCC NSCLC
786-0 renal = tested on: 786-0 renal
COLO 205 colon = tested on: COLO 205 colon

Structure (SMILES)	growth (NCI-H23 lung)	growth (NCI-H226 lung)	growth (NCI-H322M lung)	growth (HOP-62 NSCLC)	growth (NCI-H460 lung)	growth (HOP-92 NSCLC)	growth (NCI-H522 lung)	growth (A549/ATCC NSCLC)	growth (786-0 renal)	growth (COLO 205 colon)
CC(C)(C)OC(=O)NCCc1ccc(N)cc1	104%	94.9%	103%	96.1%	97.4%	88.4%	83.5%	91%	100%	110%
O=C(O)C#Cc1ccc(Cl)cc1	109%	93.2%	111%	89.3%	105%	97.8%	87.2%	87.2%	99.4%	99.9%
CCCCOC1NC(=O)NC(=O)C1(F)C(=O)OCC (stereo not given)	79.6% and 55.9%	101% and 102%	74% and 67.9%	76.9% and 43.3%	47.2% and 25.6%	67.6% and 85.6%	80.1%	48.8% and 46.3%	93% and 67.6%	61.7% and 53.9%
Cn1c(N)c(N=O)c(=O)n(C)c1=O	96.2%	115% and 104%	113% and 88.7%	101% and 108%	111% and 102%	103%	97% and 73.4%	106% and 96.8%	108% and 103%	107% and 117%
CCOC(=O)NC(N)=O	103% and 99%	99.8% and 96.5%	93% and 105%	88.5% and 111%	105% and 104%	102%	89.4% and 103%	104% and 107%	97.3% and 101%	110% and 118%
COc1ccc([N+](=O)[O-])cc1OC	98.5% and 106%	101% and 98.2%	105%	98.2% and 109%	102% and 111%	93.5% and 92.7%	111% and 93.7%	93% and 92.9%	104% and 95%	112% and 115%
O=[N+]([O-])c1ccc(NC(c2ccccc2)c2ccc3cccnc3c2O)cc1 (stereo not given)	32%	16.6%	29.8%	26.5%	-16% (active)	62.5%	17.9%	13.8%	18.3%	30.3%
CC(=O)Oc1ccc(C(c2ccc(OC(C)=O)cc2)c2ccccn2)cc1	59.7% and 57%	89.2% and 106%	30.6% and 64.6%	87.9% and 109%	105% and 101%	66.1% and 34.1%	91.4% and 72.6%	87% and 13.8%	101%	24% and 17.9%
CC(C)(C)OC(=O)CC1(O)CCCCC1	101%	93.7%	111%	114%	103%	86.1%	102%	109%	101%	109%
O=C1C2=C(Nc3cc(Cl)ccc3N2)OC1c1c[nH]c2ccc(COc3ccccc3)cc12 (stereo not given)	59.3%	2.7% (active)	64.7%	-14.7% (active)	59.7%	42.3%	54.8%	74.2%	38.8%	111%
CCNC1=CC(=O)c2ncccc2C1=O	-49.7% (active)	33.9%	13.9%	-42.5% (active)	-78.3% (active)	145%	-46.3% (active)	-54.8% (active)	83.6%	-62.5% (active)
